Screening results as filed in PubChem.
RAD52 anneal inh – RAD52 (human) annealing inhibition; recombinant RAD52 DNA annealing, FRET fluorescence; 0.46% of 360,000 active; inhibition, % at 18.7 µM; P43351; AID 651710;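 active = every replicate showing at least 50% inhibition; inconclusive = mean inhibition at least 50% but not in every replicate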
GSIS activator – primary screen for activators of insulin secretion dependent on glucose, INS-1E cells, GLuc reporter luminescence. 0.61% of 370,000 active. activation, % at 16.6 µM. INS-1E GLuc reporter insulin secretion, 2-3 h;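 active = lowest replicate activation of at least 40%, so every replicate reaches that level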;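 also: 0% = median of neutral control wells and 100% = median of IBMX positive control wells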
dFosB activator – mouse delta FosB homodimer activation; P13346; purified delta FosB, TAMRA-CDK5 oligo fluorescence polarization; percent of positive-control signal above neutral wells; activation, % at 25 µM; 0.99% of 340,000 active; AID 493131;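 active = mean activation above about 17%, with every replicate also reaching it, limit read from the data, passing the limit was not always enough; inconclusive = only one of the two conditions met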
DENV2 CPE rescue – DENV2-induced cell death inhibition. DENV2-infected cells, cytopathic effect rescue, plate reader. CPE inhibition, % at 9.99 µM. 1.7% of 350,000 active; in the data active = CPE inhibition above about 20%, passing the limit was not always enough; inconclusive = no clear call, values can overlap the other calls; tested in BHK-21 cells;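 also: 0% = median of neutral control wells and 100% = median of positive control wells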
RAD54 branch – inhibitors of human RAD54 branch migration; Q92698; RAD54 Holliday junction branch migration, FAM/BHQ fluorescence; inhibition, % at 10.4 µM; 0.14% of 360,000 active;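 active = mean normalized replicate activity at least 40 and at least half of replicates scoring 40 or more; inconclusive = only one of the two criteria met; inactive = mean below 40 and under half of replicates reaching 40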;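 also: 0% = median of neutral control wells and 100% = median of positive control wells; inhibitors cause a drop in the FAM fluorescence signal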
AF4-AF9 inh – blocks AF4 peptide binding to human AF9; 0.47% of 350,000 active; AID 651704; AlphaScreen, biotin-AF4 peptide binding to FLAG-AF9; inhibition, % at 10 µM; P42568;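 active = every replicate reaching a set inhibition limit, whatever the replicate mean, cut at about 25% in these data; inconclusive = mean inhibition reaches that limit but some replicates miss it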;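 also: 0% = plate neutral control median and 100% = total signal loss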
Target sequence (P42568 whole entry, looked up): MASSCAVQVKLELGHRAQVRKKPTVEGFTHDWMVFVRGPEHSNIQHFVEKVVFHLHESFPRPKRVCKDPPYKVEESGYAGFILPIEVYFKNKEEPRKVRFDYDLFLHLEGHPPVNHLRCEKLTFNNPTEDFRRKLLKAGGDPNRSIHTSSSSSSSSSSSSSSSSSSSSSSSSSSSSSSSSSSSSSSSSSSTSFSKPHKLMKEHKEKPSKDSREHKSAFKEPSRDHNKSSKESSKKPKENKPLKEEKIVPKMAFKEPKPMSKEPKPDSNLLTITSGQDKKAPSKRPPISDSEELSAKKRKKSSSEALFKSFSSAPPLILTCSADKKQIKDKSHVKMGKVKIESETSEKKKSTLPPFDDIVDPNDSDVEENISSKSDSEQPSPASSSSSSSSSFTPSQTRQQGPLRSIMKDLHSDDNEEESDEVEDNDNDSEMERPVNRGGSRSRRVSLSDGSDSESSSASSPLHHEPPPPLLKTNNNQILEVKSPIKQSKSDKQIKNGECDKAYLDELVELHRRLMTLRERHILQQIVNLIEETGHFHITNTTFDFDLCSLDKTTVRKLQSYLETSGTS
Starred values were filed as active, the others as inactive; ? = inconclusive; / = no result shown. This is a sample that favours compounds with a hit; in the whole collection about 3.1% have one here.

SMILES | RAD52 anneal inh | GSIS activator | dFosB activator | DENV2 CPE rescue | RAD54 branch | AF4-AF9 inh
CC(OC(=O)c1ccccc1O)C(=O)Nc1ccc(Cl)cn1 (stereo unspecified) | -5 | 10 | -5 | -7 | / | -15
CCCCN(C(=O)c1ccc2c(c1)NC(=O)CS2)c1ccccc1 | -14 | / | -15 | 94* | 7 | -2
COc1ccc(CN2CC3(CCN(S(=O)(=O)c4ccc(C)cc4)CC3)c3c([nH]c4cc(OC)ccc34)[C@@H]2CO)cc1 | / | -43 | / | / | / | /
COCCNC(=O)C1(C)CCN(Cc2noc(-c3c(C)noc3C)n2)C1 (stereo unspecified) | / | / | / | / | -5 | /
CCOC(=O)c1c(NC(=O)c2ccno2)c2cc([N+](=O)[O-])ccc2n1C | -11 | -22 | 0 | 84* | / | /
O=C(Nc1ccc(Cl)cn1)Nc1ccc(Cl)cn1 | -16 | -3 | ? | / | / | -2
CN1CCN(CC(C)(C)NS(=O)(=O)c2ccc(Cl)cc2)CC1 | / | / | -1 | / | -1 | /
CCCCCCCCN1C(=O)[C@@H](CC(=O)N2CCN(C(=O)c3ccco3)CC2)C[C@@]2(C(=O)OC)C1=C[C@H](C1CCCC1)O[C@@H]2C | -7 | 54* | / | 11 | / | -3
COc1ccc(CN(C)C[C@@H]2OCCCC[C@@H](C)Oc3ccc(NC(=O)CCC(F)(F)F)cc3C(=O)N([C@H](C)CO)C[C@@H]2C)cc1 | 3 | -9 | / | -1 | 7 | -5
COc1ccccc1S(=O)(=O)N1C[C@H](O)COC[C@H]2O[C@H](CC(=O)O)CC[C@@H]21 | 2 | 0 | / | -12 | -7 | -11
c1cc2c3c(cccc3c1)NC1(CCCC1)N2 | -5 | 9 | 63* | 3 | 1 | 0
CC(C)CC#Cc1cnc2c(c1)C(=O)N([C@@H](C)CO)C[C@@H](C)[C@H](CN(C)C(=O)CCN1CCCCC1)O2 | 21 | -13 | / | -5 | 12 | 1
O=C(CCN1CCN(C(c2ccccc2)c2ccccc2)CC1)N/N=C/c1ccc(O)cc1 | / | -17 | 5 | / | / | /
Cc1ccc(S(=O)(=O)Nc2ccc3c(c2)C(=O)N([C@H](C)CO)C[C@H](C)[C@@H](CN(C)C(=O)Nc2cccc4ccccc24)O3)cc1 | 6 | 0 | / | 41* | -3 | 7
CCCc1cc(=O)oc2c(C)c(OCC(=O)N3C[C@H]4C[C@@H](C3)c3cccc(=O)n3C4)ccc12 | -2 | 1 | -5 | 29* | 0 | 3
COc1ccc(NC(=O)CN2C(=O)NC3(CCCC3)C2=O)c(OC)c1 | -7 | -11 | 2 | 4 | -1 | 2
CC1CCc2sc(C(=O)NN=C3CCCC3)cc2C1 (stereo unspecified) | -7 | 18 | / | 52* | -9 | -2
Cc1ccc(S(=O)(=O)NC2CCN(Cc3cccc(OCCO)c3)CC2)cc1 | 51* | / | / | -3 | -21 | 17
N#C[C@@H]1[C@H](c2ccc(-c3ccc(F)cc3)cc2)[C@H](CO)N1c1nc(-c2ccccc2)cs1 | -10 | 3 | / | 18 | -4 | 0
O=S(=O)(c1ccccc1F)N1CCCCN2[C@H](CO)[C@H](c3ccc(-c4ccccc4)cc3)[C@H]2C1 | 0 | -22 | / | 34* | 0 | 3
Cc1noc(C)c1NC(=O)Nc1ccc2c(c1)C(=O)N([C@@H](C)CO)C[C@@H](C)[C@H](CN(C)C(=O)Nc1cccc3ccccc13)O2 | -8 | 4 | / | 13 | ? | -5
O=S(=O)(c1ccccc1F)N1CCCCN2[C@H](C1)[C@@H](c1ccc(-c3ccccc3)cc1)[C@@H]2CO | -2 | / | / | 4 | 2 | -8
O=C(Cn1cnc2c(OCc3ccccc3)ncnc21)NCc1ccccn1 | -11 | 41* | -1 | 16 | 16 | -1
C/C=C/c1ccc([C@H]2[C@@H](CO)N(Cc3cncnc3)C23CN(C(=O)CC)C3)cc1 | -14 | -6 | / | 0 | / | -2
COc1ccc(NC(=O)O/N=C/c2ccccc2)cc1 | -15 | 2 | 16* | -6 | -1 | 1
